Bioassay records: PubChem, National Center for Advancing Translational Sciences (NCATS)
LmPK inh: LmPK (Leishmania mexicana) enzyme inhibition; purified LmPK, Kinase-Glo ATP luminescence, 1 h; Potency, µM (highest dose often 57.5 µM), for inactives: at the top dose activity change, negative = inhibition, most hits filed as inhibitors; AID 1721; hit rate 0.37% among 290,000; Q27686; note: potency is the fitted concentration of half-maximal effect; % is set by controls: 0 for no effect and ±100 for the full control effect
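Pyruvate kinase activity monitored as ATP production (luciferase luminescence). Conditions: 0.1 nM enzyme, 0.5 mM PEP, 0.1 mM ADP, 1 h, RT; normalized against uninhibited and no-enzyme wells.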
CHX counter: affects cycloheximide protein synthesis inhibition readout, counter-screen; cell reporter, cycloheximide protein synthesis inhibition counterscreen; max response, %; hit rate 12% among 300,000; AID 2314; in the data active = max response mostly above about 13%, no sharp cut-off; inactive = mostly below about 14%; note: read at 38.3 µM for the half of the compounds with a filed dose; 0% is about no effect
Sm TGR inh: S. mansoni TGR enzyme inhibition; Q962Y6; purified TGR, DTNB reduction, TNB absorbance 405 nm; Potency, µM (series often up to 114 µM), for inactives: top-dose activity change, negative = inhibition, usual class: inhibitors; hit rate 3% among 360,000; note: potency is the fitted concentration of half-maximal effect; % is set by controls: 0 for no effect and ±100 for the full control effect; nearly all actives have a fitted effect of over 60% in size
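Kinetic colorimetric format: TGR-catalysed, NADPH-driven DTNB reduction monitored via TNB absorbance. Enzyme dispensed at 20 nM; compound exposure 15 min at room temperature before reaction start.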
Giardia FBPA inh: Giardia lamblia aldolase inhibition | A8B2U2 | purified Giardia FBPA | Potency, µM (doses to about 59.6 µM), for the others: top-dose activity, negative = inhibition, usual class: inhibitors | hit rate 0.71% among 290,000 | AID 2451; note: potency is the fitted concentration of half-maximal effect; % is set by controls: 0 for no effect and ±100 for the full control effect; nearly all actives have a fitted effect of over 55% in size
Target sequence (A8B2U2 whole entry, looked up): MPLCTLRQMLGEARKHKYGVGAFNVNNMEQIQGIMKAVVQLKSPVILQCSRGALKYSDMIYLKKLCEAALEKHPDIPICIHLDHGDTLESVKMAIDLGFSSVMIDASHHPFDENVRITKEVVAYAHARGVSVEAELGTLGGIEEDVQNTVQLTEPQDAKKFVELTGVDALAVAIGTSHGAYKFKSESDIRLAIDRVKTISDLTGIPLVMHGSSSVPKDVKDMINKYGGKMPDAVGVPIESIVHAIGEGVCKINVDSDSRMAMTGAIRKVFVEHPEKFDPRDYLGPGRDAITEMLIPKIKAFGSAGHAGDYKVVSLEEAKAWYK
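40 nM FBPA preincubated 10 min at RT with compound (up to 57.5 uM final), then substrate plus GAPDH/TPI/NAD/arsenate coupling and diaphorase/resazurin added. Fluorescence read after 20 min at RT, 525/598 nm.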
TbPYK inhibitor: inhibitors of Trypanosoma brucei pyruvate kinase; Q57TT1; TbPYK enzyme, Kinase-Glo Plus ATP luminescence, 45 min; Potency, µM (top dose mostly 76.8 µM), for inactives: top-dose activity, negative = inhibition, hits mostly inhibitors; hit rate 0.12% among 410,000; AID 624173; note: potency is the fitted concentration of half-maximal effect; % is set by controls: 0 for no effect and ±100 for the full control effect; nearly all actives have a fitted effect of over 50% in size
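Screened from lowest to highest concentration, compounds were pinned into TbPYK/substrate mixtures, and ADP (130 uM final) was added. Plates sat at room temperature for 45 min prior to Kinase-Glo Plus detection by luminescence.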
Shiga toxin inh: blocks Shiga toxin action in Vero cells | hit rate 9.2% among 290,000 | inhibition, % at 38.7 µM | AID 2315 | Vero cells, Shiga toxin protein synthesis inhibition reporter; in the data active = inhibition mostly above about 28%, no sharp cut-off; inactive = mostly below about 43%; note: 0% is about no effect
Numbers without * were called inactive; [ ] = another dose, or the depositor's remark. The entries come from a sample that favours hits as a whole. Unless noted, calls come from the whole dose curve; as a rule, active = well fitted curve in the direction sought with a large enough effect; inconclusive = small, poorly fitted or top-dose-only effect, or another doubt; inactive = no such curve, though single readings can be large; an effect the other way counts as inactive or inconclusive.

How did O=C(/C=C/c1cccc([N+](=O)[O-])c1)c1ccc([N+](=O)[O-])o1 do in these assays?
TbPYK inhibitor: -5%

What do the screens show for `Cc1cccc(NC(=O)NC(=O)c2ccccc2)n1`?
LmPK inh: -3%; CHX counter: 20; Sm TGR inh: 2%; Giardia FBPA inh: 5%; TbPYK inhibitor: -5%; Shiga toxin inh: 74*

How did O=C(Nc1ccc(CN2CCOCC2)cc1)c1ccc(F)cc1 do in these assays?
LmPK inh: 0%; CHX counter: 29*; Sm TGR inh: -22%; Giardia FBPA inh: 2%; TbPYK inhibitor: -3%; Shiga toxin inh: 60*

What do the screens show for `COc1cc2c(cc1NC(=O)C(C)Oc1ccc(Cl)cc1Cl)oc1ccccc12` (configuration not stated)?
Sm TGR inh: 7%; TbPYK inhibitor: 5%

Results for Cc1ccc(-c2nn(Cc3ccccc3)cc2C=O)cc1C ?
LmPK inh: 0%; CHX counter: 49*; Sm TGR inh: -9%; Giardia FBPA inh: -3%; TbPYK inhibitor: 0%; Shiga toxin inh: active

Results for Cc1cc2c(cc1NC(=O)c1ccc(C(C)(C)C)cc1)n(C)c(=O)c(=O)n2C ?
Sm TGR inh: -1%; TbPYK inhibitor: -6%

What do the screens show for `O=c1n(Cc2ccccc2)nc2n1-c1cc(Cl)ccc1OC2`?
Sm TGR inh: 0%; TbPYK inhibitor: -8%

Results for O=c1[nH]c(SCc2ccc(Cl)cc2)nc2ccsc12 ?
LmPK inh: 7%; CHX counter: 44*; Sm TGR inh: 16%; Giardia FBPA inh: -12%; TbPYK inhibitor: 10%; Shiga toxin inh: 62*

Results for Cc1cc(C)cc(NC(=O)CSc2n[nH]c(-c3cccnc3)n2)c1 ?
LmPK inh: 0%; CHX counter: -3; Sm TGR inh: 5%; Giardia FBPA inh: -19%; TbPYK inhibitor: 0%; Shiga toxin inh: -4

Results for CN(C)S(=O)(=O)c1cccc(-c2nnc(SCC(=O)NCCCCCC(=O)O)n2-c2ccc(F)cc2)c1 ?
LmPK inh: 0%; CHX counter: 14; Sm TGR inh: 15%; Giardia FBPA inh: 0%; TbPYK inhibitor: inconclusive; Shiga toxin inh: 32*

Results for CCOC(=O)/C=C/C(=O)Nc1ccccc1-c1ccccc1NC(=O)/C=C/C(=O)OCC ?
LmPK inh: 0%; CHX counter: 33*; Sm TGR inh: 13µM*; Giardia FBPA inh: 5%; TbPYK inhibitor: -12%; Shiga toxin inh: 13

How did O=C(CNC(=O)c1ccc(Br)o1)Nc1cccc(S(=O)(=O)N2CCOCC2)c1 do in these assays?
Sm TGR inh: inconclusive; TbPYK inhibitor: -3%

Results for CCc1cc(-c2n[nH]c(=S)n2C(C)c2ccccc2)cs1 (configuration not stated) ?
LmPK inh: 14µM*; CHX counter: 13; Sm TGR inh: -18%; Giardia FBPA inh: 16%; TbPYK inhibitor: -67%; Shiga toxin inh: 4

What do the screens show for `N=C1CCC(=N)c2c1c(O)c1ccccc1c2O`?
LmPK inh: -12%; CHX counter: 13*; Sm TGR inh: 4.5µM*; Giardia FBPA inh: 6.3µM*; TbPYK inhibitor: inconclusive; Shiga toxin inh: 4

What do the screens show for `O=C(c1ccncc1)N1N=C(c2ccc(Cl)cc2)CC1c1ccccc1O` (configuration not stated)?
LmPK inh: -3%; CHX counter: 45*; Sm TGR inh: 4%; Giardia FBPA inh: inconclusive; TbPYK inhibitor: -23%; Shiga toxin inh: 116*

Results for Cc1nn(-c2ccccc2)c2sc(C(=O)N3CCOCC3)cc12 ?
LmPK inh: -1%; CHX counter: 43*; Sm TGR inh: -3%; Giardia FBPA inh: 0%; TbPYK inhibitor: -2%; Shiga toxin inh: 44*

How did CCCC(=O)n1nc(-c2cccnc2)nc1N do in these assays?
LmPK inh: -1%; CHX counter: 1; Sm TGR inh: 0%; Giardia FBPA inh: 6%; Shiga toxin inh: 14

What do the screens show for `CCN1C(=O)c2ccccc2Sc2ccc(C(=O)NCCCN(CC(C)C)CC(C)C)cc21`?
LmPK inh: -8%; CHX counter: 23; Sm TGR inh: -32%; Giardia FBPA inh: 8%; TbPYK inhibitor: 7%; Shiga toxin inh: -3

Results for C[C@]12CC[C@@H]3c4ccc(OC(=O)N(CCCl)CCCl)cc4CC[C@H]3[C@@H]1CC[C@@H]2OP(=O)(O)O ?
TbPYK inhibitor: -7%

How did CC(CN1CCOCC1)OC(=O)c1ccc2c(c1)OCCO2 (configuration not stated) do in these assays?
LmPK inh: -6%; CHX counter: 61*; Sm TGR inh: 5%; Giardia FBPA inh: 3%; TbPYK inhibitor: 0%; Shiga toxin inh: 66*

How did COc1ccccc1NS(=O)(=O)c1ccc2c(c1)CCN2C(=O)CCC(=O)O do in these assays?
LmPK inh: -2%; CHX counter: 2; Sm TGR inh: 5%; Giardia FBPA inh: 9%; TbPYK inhibitor: -2%; Shiga toxin inh: 25

What do the screens show for `CC(=O)Nc1ccc(NC(=O)Oc2ccccc2)cc1`?
LmPK inh: -13%; CHX counter: 10; Sm TGR inh: -2%; Giardia FBPA inh: -2%; TbPYK inhibitor: -5%; Shiga toxin inh: -3

How did O=C(Cc1c(Cl)cccc1Cl)NCCc1ccc(Cl)cc1 do in these assays?
LmPK inh: 1%; CHX counter: 0; Sm TGR inh: 2%; Giardia FBPA inh: 8%; TbPYK inhibitor: 5%; Shiga toxin inh: -1

How did O=[N+]([O-])c1ccc(-c2nnc(S)n2-c2ccccc2)cc1 do in these assays?
LmPK inh: 7%; CHX counter: 28*; Sm TGR inh: 0%; Giardia FBPA inh: 12%

What do the screens show for `C=CCn1c2ccccc2c(=O)c2cc(C#CC3(O)CCCCC3)ccc21`?
LmPK inh: 4%; CHX counter: 44*; Sm TGR inh: -20%; Giardia FBPA inh: -27%; TbPYK inhibitor: -2%; Shiga toxin inh: 55*

How did CCCc1ccc(OCc2ccc(C(=O)O)o2)c(OC)c1 do in these assays?
LmPK inh: 5%; CHX counter: 74*; Sm TGR inh: -3%; Giardia FBPA inh: -3%; TbPYK inhibitor: 3%; Shiga toxin inh: 134*

How did Cc1ccccc1CCNC(=O)c1ccc2c(c1)c(C)c(C)n2Cc1ccccc1 do in these assays?
Sm TGR inh: 0%; TbPYK inhibitor: -16%[15.4 µM]

How did CCn1nnc2cc(C(=O)Nc3ccc(C)cc3Br)ccc21 do in these assays?
Sm TGR inh: inconclusive; TbPYK inhibitor: 4%

How did O=C(CCc1c[nH]c2ccccc12)NC(Cc1ccccc1)C(=O)O (configuration not stated) do in these assays?
LmPK inh: -5%; CHX counter: -1; Sm TGR inh: 19%; Giardia FBPA inh: -1%; TbPYK inhibitor: -1%; Shiga toxin inh: 24

How did CCn1cc(Br)c(C(=O)Nc2ccc(F)cc2F)n1 do in these assays?
LmPK inh: -7%; CHX counter: 25*; Sm TGR inh: 9%; Giardia FBPA inh: -9%; TbPYK inhibitor: -9%; Shiga toxin inh: 45*
